JNK3 blocker = JNK3 (human) kinase inhibition; purified JNK3 kinase activity, HTS; inhibition, % at 8 µM; AID 746; 60,000 tested, 0.61% active; in the data active = inhibition above about 17%;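 also: 0% = DMSO and 100% = reference inhibitor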
ROCK2 inh = inhibitors of human Rho kinase 2; O75116; purified ROCK2, Kinase-Glo ATP depletion luminescence; inhibition, % at 6 µM; 60,000 tested, 0.35% active; AID 604;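 active = inhibition above the screen-wide mean inhibition plus 3 SD, cut at about 18% in these data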;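 also: plate controls were DMSO wells for no effect and Y-27632 control wells after no-enzyme background subtraction for full effect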
PKA inh = PKA (human) kinase inhibition. PKA Kemptide phosphorylation, Kinase-Glo ATP luminescence. inhibition, % at 6 µM. 65,000 tested, 0.1% active. AID 524;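 active = inhibition above the screen-wide mean inhibition plus 3 SD, cut at about 21% in these data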
D1 allo mod = allosterically modulates the human D1 dopamine receptor | AID 641 | 58,000 tested, 5.9% active | B-score at 10 µM | HEK293 D1, CRE-luciferase, dopamine EC30 potentiation; actives deviate in either direction | P21728;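 active = luminescence count or its row- and column-corrected plate score outside the 99.7% band of the plate's sample wells, on either side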
DAT uptake mod = changed human dopamine transporter uptake under cocaine IC80 | B-score at 10 µM | Q01959 | 110,000 tested, 1.3% active | LLC-PK1 hDAT cells, [14C]-dopamine uptake with cocaine IC80; actives deviate in either direction;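 active = Z score or B-score, a plate-position-corrected score, falls beyond the plate's 99.7% confidence bounds, in either direction; inactive = both scores lie inside the 99.7% bounds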;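 also: scored against the spread of the other compound wells on the same plate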
D1 mod confirm = confirmation of human D1 dopamine receptor allosteric modulators | shares compounds with D1 allo mod | HEK293 D1 CRE-luciferase, dopamine EC30 potentiation; stronger effect = higher value | luminescence at 10 µM | 2,200 tested, 88% active | AID 642;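 active = luminescence in either of two replicates above the same-plate mean plus 3 SD of the low-dose dopamine control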
D1 ag no DA = activates D1 CRE-luciferase signal without dopamine present. shares compounds with D1 allo mod. HEK293 D1 CRE-luciferase, luminescence, no dopamine; stronger effect = higher value. luminescence at 10 µM. 1,900 tested, 0.8% active; in the data active = luminescence above about 3900
Isoprot counter = alters isoproterenol CRE-luciferase response in HEK293 cells; shares compounds with D1 allo mod; HEK293 D1 CRE-luciferase, isoproterenol EC30 counter-screen; calls only at 10 µM; 2,200 tested, 63% active; AID 647;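 active = luminescence in either replicate above plate mean of wells with a partly effective reference agonist dose plus 3 SD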;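 also: isoproterenol raises cAMP through native beta-adrenoceptor Gs so signal bypasses D1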
Numbers without * were called inactive; i = inactive; / = no result shown; + = active, no number. The full list was thinned out, with hits kept by preference.

SMILES	JNK3 blocker	ROCK2 inh	PKA inh	D1 allo mod	DAT uptake mod	D1 mod confirm	D1 ag no DA	Isoprot counter
Cc1cc(C)n2nc3nc(N4CCCC4)nc(-c4ccccc4)c3c2n1	1	7	13	4.8*	/	7140*	1568	+
Cc1ccc(CN(C(=O)Cn2nnc3ccccc32)C(C(=O)NCc2ccco2)c2ccc(C)o2)cc1 (configuration not stated)	/	/	/	/	-0.93	/	/	/
CCOC(=O)c1c(NC(=O)c2cccs2)sc(C)c1CC	-9	4	-2	3.8*	0.23	10804*	1624	i
CCCCc1cc2c(c(NC(C)=O)n1)c(=O)oc1ccccc12	1	-1	4	15*	-0.44	14552*	1312	+
COc1ccc(C2(C)NC(=O)N(Cc3cc(Cl)cc4c3OCOC4)C2=O)cc1OC (configuration not stated)	4	4	12	10*	0.55	22312*	1836	+
